{
  "source": "PubChem BioAssay AID686978",
  "about": "(National Center for Advancing Translational Sciences (NCATS), 2013)",
  "note": "Hit rate of the full screen: of about 420,000 compounds, about 64,000 (15%) were called active. Inconclusive results (about 27%) are left out. A selection follows. Unmarked numbers belong to inactive results. Calls come from the whole dose curve; as a rule, active = well fitted inhibition curve with a large enough effect; inconclusive = small, poorly fitted or top-dose-only effect; inactive = flat fitted curve, though single readings scatter.",
  "data": [
    {"test": "qHTS for Inhibitors of human tyrosyl-DNA phosphodiesterase 1 (TDP1): qHTS in cells in absence of CPT; note: nearly all actives have a fitted effect of over 55% in size; note: potency is the fitted concentration of half-maximal effect; for activity change, negative = growth inhibition: % is set by controls: 0 for no effect and ±100 for the full control effect", "settings": "DT40 Tdp1-/- hTDP1 cells, no CPT, ATP luminescence, 48 h; activity change, negative = growth inhibition: at 46.2 µM (top of the series)", "method_in_brief": "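Growth of hTDP1-complemented DT40 Tdp1-knockout cells is measured by ATP luminescence after at least 48 hr compound exposure at 37 °C, with DMSO substituting for the 20 nM CPT used in the parallel screen.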", "units": {"activity change, negative = growth inhibition": "%"}, "values": [
      {"compound": "CCc1noc(C)c1C(=O)NNC(=O)c1ccc(F)cc1", "activity change, negative = growth inhibition": 1.49},
      {"compound": "CCCn1nc(C(=O)N2CCCc3ccccc32)c2ccccc2c1=O", "Potency": "18.4 µM (active)"},
      {"compound": "CC(CN1CCOCC1)c1ccccc1", "note": "(stereo not given)", "activity change, negative = growth inhibition": 2.15},
      {"compound": "CCCC(=O)NC(Nc1ccccc1OC)C(Cl)(Cl)Cl", "note": "(stereo not given)", "activity change, negative = growth inhibition": -15.5},
      {"compound": "COc1ccc(NC(=O)CNC(=O)Cc2ccccc2)cc1OC", "activity change, negative = growth inhibition": -1.15},
      {"compound": "COCCN1C(=O)C(=O)/C(=C(/O)c2ccc(S(=O)(=O)N3CCOCC3)cc2)C1c1ccc(O)c(OC)c1", "note": "(stereo not given)", "activity change, negative = growth inhibition": 17.3},
      {"compound": "O=C(COc1ccccc1)Nc1nonc1NC(=O)COc1ccccc1", "activity change, negative = growth inhibition": -12.1},
      {"compound": "COc1ccccc1OCCNC(=O)CCNC(=O)c1ccccc1Cl", "activity change, negative = growth inhibition": 4.86},
      {"compound": "CCN(CC(=O)NCc1ccc(Cl)cc1)C(=O)CSc1ccccc1", "activity change, negative = growth inhibition": -21.6},
      {"compound": "COc1cc(NS(=O)(=O)c2ccc(N=Cc3c(C)[nH]n(-c4ccccc4)c3=O)cc2)nc(OC)n1", "activity change, negative = growth inhibition": -22.1},
      {"compound": "COc1ccc(NC(=O)C2Cc3c(-c4ccc5c(c4)OCO5)ccnc3O2)cn1", "note": "(stereo not given)", "Potency": "4.61 µM (active)"},
      {"compound": "CCOC(=O)C1CCC(CN(Cc2ccc(OC)cc2)S(=O)(=O)c2ccc(F)c(C(=O)Nc3cc(C)ccc3C)c2)CC1", "note": "(stereo not given)", "activity change, negative = growth inhibition": -11.9},
      {"compound": "Cc1ccc(SCC(=O)NC(=O)NCc2ccco2)c(C)c1", "activity change, negative = growth inhibition": -15.3},
      {"compound": "CCN1/C(=C\\c2ccc3ccccc3[n+]2CC)Sc2cc(C)ccc21", "Potency": "0.184 µM (active)"},
      {"compound": "O=C(COC(=O)c1ccc(O)cc1)Nc1nccs1", "activity change, negative = growth inhibition": -0.707},
      {"compound": "O=C(CSc1nnc(-c2ccccc2O)o1)NC1CCCCC1", "activity change, negative = growth inhibition": -1.77},
      {"compound": "CCCOc1ccccc1-c1nc(SCCC(=O)O)n[nH]1", "activity change, negative = growth inhibition": -26.8},
      {"compound": "CCOC(=O)c1sc(NC(=O)/C=C/c2ccc(C(C)C)cc2)c(C(=O)OCC)c1C", "activity change, negative = growth inhibition": -21.3},
      {"compound": "C=CCC[C@H](CCCCC)OC(=O)/C=C/[C@H](O)[C@@H](O)C[C@@H](O)CC=C", "Potency": "14.6 µM (active)"},
      {"compound": "CCc1ccc(NC(=O)CN2CCC(C(=O)c3ccc(OC)cc3)CC2)cc1", "Potency": "23.1 µM (active)"},
      {"compound": "Cc1cccc(OCC(O)Cn2c(N3CCCCC3)nc3c2c(=O)[nH]c(=O)n3C)c1", "note": "(stereo not given)", "Potency": "23.1 µM (active)"},
      {"compound": "COCc1c(C(=O)N/N=C(\\C)c2ccncc2)nnn1-c1nonc1N", "activity change, negative = growth inhibition": 4.24},
      {"compound": "Cc1ccsc1C(=O)NNC(=O)COc1ccc(Br)cc1", "activity change, negative = growth inhibition": -8.53},
      {"compound": "O=C(Oc1cccc(C(=S)N2CCOCC2)c1)c1cccc(Cl)c1", "activity change, negative = growth inhibition": -8.76},
      {"compound": "Nc1nc(SC23CC4CC(CC(C4)C2)C3)ns1", "activity change, negative = growth inhibition": -6.92},
      {"compound": "CC1(C)Cc2c(sc3nc(SCC(=O)NCc4ccccc4)n(-c4ccccc4)c(=O)c23)CS1", "activity change, negative = growth inhibition": -5.28},
      {"compound": "Cc1ccc(NS(=O)(=O)c2ccc3c(c2)NC(=O)CO3)cc1", "activity change, negative = growth inhibition": -24},
      {"compound": "CS(=O)(=O)N(CC(=O)NCc1ccco1)c1ccc2c(c1)OCO2", "activity change, negative = growth inhibition": -0.836},
      {"compound": "COC(=O)CNC(=O)c1ccccc1F", "activity change, negative = growth inhibition": -46.9},
      {"compound": "CC(=O)N1CCN(c2cccc(C)c2C)CC1", "activity change, negative = growth inhibition": -2.67},
      {"compound": "CSc1ccc(S(=O)(=O)N2CCC(C(=O)NCc3ccncc3)CC2)cc1", "activity change, negative = growth inhibition": -13.1},
      {"compound": "CC(CN1CCOCC1)OC(=O)c1ccc(Cl)cc1Cl", "note": "(stereo not given)", "activity change, negative = growth inhibition": -0.492},
      {"compound": "CC1CCN(S(=O)(=O)c2ccc(S(=O)(=O)NCc3ccco3)cc2)CC1", "activity change, negative = growth inhibition": -18.4},
      {"compound": "COc1cccc(C(=O)N2CCCC(CCC(=O)NCc3ccc(F)c(F)c3)C2)c1", "note": "(stereo not given)", "activity change, negative = growth inhibition": -58.6},
      {"compound": "CCN(CC)C(=O)Cn1cc(S(=O)(=O)CC(=O)NCc2ccc3c(c2)OCO3)c2ccccc21", "activity change, negative = growth inhibition": -2.15},
      {"compound": "Cc1c(NC(=O)CSCc2ccccc2)cccc1C(=O)O", "activity change, negative = growth inhibition": 7.62},
      {"compound": "CCN1CCN(C(=O)C2CCN(S(=O)(=O)c3cc(Cl)ccc3Cl)CC2)CC1", "activity change, negative = growth inhibition": -22.5},
      {"compound": "Cc1cc(C)cc(NC(=O)NCc2ccccn2)c1", "activity change, negative = growth inhibition": 19.2},
      {"compound": "Nc1nc2cc(Cl)ccc2n1N", "activity change, negative = growth inhibition": -9.62},
      {"compound": "COc1cc(NS(=O)(=O)c2ccc(NC(C)=O)cc2)cc(OC)c1", "Potency": "8.2 µM (active)"},
      {"compound": "Cc1cc(-c2ccc(S(=O)(=O)N3CCc4ccccc4C3)s2)on1", "activity change, negative = growth inhibition": -11.1},
      {"compound": "CC(=O)c1c(C)[nH]c(C(=O)NCc2ccc(C)cc2)c1C", "activity change, negative = growth inhibition": -28.4},
      {"compound": "CCCCCCCN=C(C)c1ccccc1O", "activity change, negative = growth inhibition": -1.56},
      {"compound": "Cc1c(Cl)cccc1NC(=O)CSc1ccc(-c2cccnc2)nn1", "activity change, negative = growth inhibition": -20.6},
      {"compound": "COc1ccc(CCNS(=O)(=O)c2ccc(F)cc2)cc1OC", "activity change, negative = growth inhibition": -4.13},
      {"compound": "Cc1occc1C(=O)Nc1cccc(S(=O)(=O)N2CCOCC2)c1", "activity change, negative = growth inhibition": -21.2},
      {"compound": "CC(=O)Nc1cc(-c2ccc(N3CCN(C)CC3)cc2)cn2c(-c3ccc(F)cc3)cnc12", "Potency": "4.61 µM (active)"},
      {"compound": "COc1cccc(-c2nnc(NC(=O)c3ccc(S(=O)(=O)N(CC(C)C)CC(C)C)cc3)o2)c1", "Potency": "4.61 µM (active)"},
      {"compound": "O=S(=O)(c1ccc(-c2ccccc2)cc1)N1CCCC1", "activity change, negative = growth inhibition": 6.42},
      {"compound": "COc1ccc(CNC(=O)COc2ccccc2C(=O)c2cnn(-c3ccccc3)c2)cc1OC", "Potency": "14.6 µM (active)"}
    ]}
  ]
}
